Most compounds without a hit are left out; they make up all but 6.7% or so of the library.
GDH-TPI counter: GDH-TPI coupled enzyme inhibition counter-screen. GDH-TPI coupled enzyme counterscreen, NADH absorbance. inhibition, % at 4.8 µM. 360,000 tested, 1.2% active. AID 588335; in the data active means inhibition above about 30%;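 further: 0% = DMSO wells and 100% = wells lacking the enzyme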
BoNT-F LC inh: inhibitors of Botulinum neurotoxin F light chain protease; Multiplex microsphere protease cleavage assay, flow cytometry; inhibition, % at 10 µM; 360,000 tested, 0.22% active; AID 588497; in the data active means inhibition above about 35%, passing the limit was not always enough; inconclusive means no clear call, values can overlap the other calls; further: plate controls were buffer without enzyme for full effect and enzyme alone for no effect
BoNT A protease: BoNT A light chain protease inhibition | 360,000 tested, 0.17% active | multiplex microsphere protease substrate cleavage, flow cytometry | inhibition, % at 10 µM; further: plate controls were buffer without enzyme for full effect and enzyme alone for no effect
Autofluor counter: compound fluorescence in toxin protease inhibitor counterscreen. compound autofluorescence counterscreen, microsphere flow cytometry; hits give high values. fluorescence intensity (test concentration not listed). 360,000 tested, 3.1% active; in the data active means fluorescence intensity above about 16000; inconclusive means no clear call, values can overlap the other calls
Anthrax LF inh2: inhibitors of Bacillus anthracis lethal factor protease; multiplex microsphere protease cleavage assay, LF; AID 588501; inhibition, % at 10 µM; 360,000 tested, 0.12% active; further: plate controls were buffer without enzyme for full effect and enzyme alone for no effect
FBA Mtb inh: inhibitors of M. tuberculosis fructose-bisphosphate aldolase | P9WQA3 | purified M. tuberculosis FBA, fluorescence read-out | inhibition, % at 1 µM | 360,000 tested, 2.3% active | AID 588726; in the data active means inhibition above about 27%;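 further: 0% = vehicle and 100% = reference inhibitor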
Target sequence (P9WQA3 whole entry, looked up): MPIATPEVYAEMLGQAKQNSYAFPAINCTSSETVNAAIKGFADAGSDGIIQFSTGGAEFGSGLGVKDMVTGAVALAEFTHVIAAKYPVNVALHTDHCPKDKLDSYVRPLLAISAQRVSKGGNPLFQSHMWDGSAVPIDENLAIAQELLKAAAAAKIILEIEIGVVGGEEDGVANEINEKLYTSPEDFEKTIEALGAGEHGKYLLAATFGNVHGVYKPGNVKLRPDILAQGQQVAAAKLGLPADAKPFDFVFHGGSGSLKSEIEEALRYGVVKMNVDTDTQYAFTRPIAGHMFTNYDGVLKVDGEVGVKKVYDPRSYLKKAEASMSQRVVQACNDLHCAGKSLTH
Numbers without * were called inactive; ? = inconclusive; . = no result shown; + = active, no number; ! = not active in a repeat. Unless noted, no stated cut-off is given here; in the data, active means inhibition above about 30%; inconclusive means no clear call, values can overlap the other calls; inactive means below that.

SMILES	GDH-TPI counter	BoNT-F LC inh	BoNT A protease	Autofluor counter	Anthrax LF inh2	FBA Mtb inh
COc1ccc(C(=O)N2CCN(S(=O)(=O)c3ccc(Cl)cc3)CC2)cc1OC	-1	8	4	21574*	4	2
COC(=O)/C(=N/Nc1ccc(C)cc1)N1CCCc2ccccc21	23	-2	0	2706	0	-1
O=C(c1cccs1)N(Cc1ccccn1)Cc1ccco1	-4	-1	-1	24079*	-3	0
CN(CC(=O)OCC(=O)NC(=O)c1cccn1C)S(=O)(=O)c1ccc(Cl)cc1	7	-10	0	2862	-1	193*
c1ccc(OCc2nn3c(-c4n[nH]c5c4CCC5)nnc3s2)cc1	3	-8	-1	2268	1	0
O=C(NCc1cccs1)c1ccccc1C(=O)NCc1cccs1	25	-5	?	23472*	1	-2
c1ccc2nc(-c3nc4ccccc4[nH]3)ccc2c1	36*	-9	0	2475	-1	23
COc1ccccc1-c1nc(C(=O)NCC2CCCO2)cc2c1[nH]c1ccccc12 (stereo not drawn)	7	7	0	5854	0	24
Cc1ccc(-c2nc3cc(NC(=O)C(C)C)ccc3o2)cc1	-2	-1	1	2796	1	181*
CCOc1cc(C=C2C(=O)NC(=S)NC2=O)ccc1O	34*	0	0	2928	-1	1
CCC1(OC(=O)CN)C(=O)OCc2c1cc1n(c2=O)Cc2cc3ccccc3nc2-1 (stereo not drawn)	29	-12	-2	3598	-9	+
O=C(CN1C(=O)NC2(CCCC2)C1=O)Oc1ccc2ccc(=O)oc2c1	27	-51	4	3604	-18	.
Clc1ccc2oc(-c3cccnc3NCc3ccccc3)nc2c1	-7	2	4	19024*	3	5
CC(C)c1ccc(NC2CCCN(C(=O)CCN3CCCO3)C2)cc1 (stereo not drawn)	-7	6	-1	6066	-3	4
CC(=O)OCC(=O)Nc1ccc(N=Nc2ccccc2)cc1	37*	-3	0	2613	-4	-9
CC(C)(C)c1ccc(C(=O)c2c[nH]c(C(=O)NCCCn3ccnc3)c2)cc1	15	-12	?	24832*	-1	-2
O=C(O)CN1C(=O)C2(OCCCO2)c2ccccc21	7	-2	0	23379*	1	1
COc1ccccc1N(C(=O)c1snc(C(N)=O)c1N)C(C(=O)NC1CCCC1)c1ccco1 (stereo not drawn)	15	-2	-1	23621*	-1	17
CC(C)C(=O)Nc1cc(-c2nc3ncccc3o2)ccc1Cl	6	-8	4	3459	0	6
O=C(COc1cc2oc(=O)cc(-c3ccccc3)c2cc1Cl)NCC1CCC(C(=O)O)CC1 (stereo not drawn)	24	-17	0	4084	-2	5
O=C(N/N=C/c1ccc(O)cc1)c1ccncc1	25	0	1	3884	12	3
CCCSc1nnc(NC(=O)c2nc(SC)ncc2Cl)s1	-4	8	?	19506*	-2	-2
COc1ccc(NC(=O)c2cc(-c3ccco3)nc3ccccc23)cc1S(=O)(=O)N1CCOCC1	17	6	1	4238	-3	6
C/C(=N\NC(=O)CC#N)c1cc2ccc(O)cc2oc1=O	17	0	-1	5182	-9	+
Cc1cccc2c1OCC/C2=N\NC(=O)COc1ccccc1	-8	-1	-2	20669*	0	9
SMILES	GDH-TPI counter	BoNT-F LC inh	BoNT A protease	Autofluor counter	Anthrax LF inh2	FBA Mtb inh
O=C(/C=C/Nc1cccc([N+](=O)[O-])c1)c1ccco1	35*	9	10	5341	10	-2
CCOC(=O)c1c(CN2CCCCC2)oc2ccc(OC)cc12	-14	0	1	19520*!	0	4
CCn1c(/C=C/N(C(C)=O)c2ccccc2)[n+](CC)c2ccc(Cl)cc21	20	-12	0	3603	-5	10
COc1ccccc1CC(=O)Nc1ccc(-c2noc(COc3ccc(Cl)c(C)c3)n2)cc1	11	4	?	21393*	0	-4
O=C(NCCCN1CCCC1=O)NC1CCCCC1	-15	-6	0	4023	2	-15
Cc1onc(-c2ccccc2)c1C(=O)Nc1cccnc1	6	-5	0	2427	3	-2
COc1ccc(-c2noc(C3CCCN(C(=O)c4c(F)cccc4F)C3)n2)cc1OC (stereo not drawn)	5	-12	5	3255	-3	1
Cc1nc(C)c(C(=O)Nc2ccccc2-c2ccccc2)o1	9	1	0	23592*	-1	7
Cc1ccc(-c2nnc(SCC(=O)CC(=O)Nc3ccccc3)n2-c2ccccc2)cc1	-8	-9	-7	21966*	2	0
CCCCn1c(SCC(=O)Nc2nnc(CC)s2)nc2ccccc2c1=O	10	1	?	22336*	0	-1
O=C(NCC1COc2ccccc2O1)C1CCN(S(=O)(=O)c2ccccc2)CC1 (stereo not drawn)	-3	3	1	5409	4	-5
O=C1CCc2cc(S(=O)(=O)N3CCC(C(=O)NC4CCCCCCC4)CC3)ccc2N1	9	3	0	5149	0	0
CCCCn1c(SCC(=O)Nc2nnc(CC)s2)nc2c1c(=O)n(C)c(=O)n2C	7	4	?	21466*	-3	-4
COc1cc(OC)c(-c2sc(Nc3ccccc3)n[n+]2-c2ccc(F)cc2)cc1OC	38*	-7	0	3037	0	9
C/C(=N\NC(=O)CSc1nc(C)cc(C)n1)c1cccs1	7	-7	0	2586	0	1
CC(NC(=O)c1ccc([N+](=O)[O-])o1)C12CC3CC(CC(C3)C1)C2 (stereo not drawn)	3	-5	-1	5230	-3	-2
Oc1oc(-c2ccccc2)nc1/C=N/c1ccccn1	27	-3	1	3789	-6	2
O=C1C2CC=C(Cl)CC2C(=O)N1CCC[n+]1ccccc1 (stereo not drawn)	-11	2	?	19255*	-1	-2
Cn1cc(-c2nnc(-c3ccccc3)o2)c2ccccc21	15	2	0	3520	-1	173*
COc1ccc(Cn2cnc3c(N)c(C)c(C)cc32)cc1	11	-11	-3	4602	-9	0
COc1ccc(/C=C(\NC(=O)c2ccc(C)cc2)C(=O)NCC2CCCO2)cc1 (stereo not drawn)	16	-2	0	1898	-1	-2
Cn1c(SCCCC(=O)c2ccccc2)nnc1-c1ccncc1	2	2	?	19499*	2	-1
COc1ccc2c(ccc[n+]2CC(=O)c2ccccc2)c1	13	6	-1	4343	-6	26
O=C(NC(=O)c1ccccc1O)c1ccc2c(c1)CCO2	3	?	0	3756	-1	0

High-throughput results from PubChem BioAssay.
